# Bioassay records: PubChem, National Center for Advancing Translational Sciences (NCATS)
# POLI inh: blocks human DNA polymerase iota activity. Q9UNA4. Pol iota fluorescent replication assay, 10 min. Potency, µM (highest dose often 115 µM), for the others: top-dose activity, negative = inhibition, actives largely listed as inhibitors. 390,000 tested, 1% active. AID 588590
#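 Pol iota at 10 nM preincubated 15 min with compounds at room temperature; reaction started with fluorescent substrate, 50 nM final. Fluorescence read kinetically at 0 and 10 min; buffer-only wells as negative control.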
# GLS inh: glutaminase GLS (human) inhibition. GLS enzymatic activity, qHTS titration. Potency, µM (highest dose often 45.5 µM), for inactives: at the top dose activity change, negative = inhibition, hits mostly inhibitors. 410,000 tested, 0.21% active. AID 624170; note: % is set by controls: 0 for no effect and ±100 for the full control effect
#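 Two-point fluorescence kinetic (t0, 30 min RT) for hKGA; glutamate detected via glutamate oxidase–HRP–Amplex Red. Substrate: 1 mM L-glutamine solution; buffer 45 mM KH2PO4, pH 8.2.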
# POLK inh: DNA polymerase kappa (human) inhibition; Potency, µM (top dose mostly 107 µM), inactives show at the highest dose activity, negative = inhibition, usual class: inhibitors; purified Pol kappa, fluorescent DNA synthesis assay, 10 min; 400,000 tested, 0.53% active; AID 588579; note: % is set by controls: 0 for no effect and ±100 for the full control effect
# Target sequence (Q9UBT6 whole entry, looked up): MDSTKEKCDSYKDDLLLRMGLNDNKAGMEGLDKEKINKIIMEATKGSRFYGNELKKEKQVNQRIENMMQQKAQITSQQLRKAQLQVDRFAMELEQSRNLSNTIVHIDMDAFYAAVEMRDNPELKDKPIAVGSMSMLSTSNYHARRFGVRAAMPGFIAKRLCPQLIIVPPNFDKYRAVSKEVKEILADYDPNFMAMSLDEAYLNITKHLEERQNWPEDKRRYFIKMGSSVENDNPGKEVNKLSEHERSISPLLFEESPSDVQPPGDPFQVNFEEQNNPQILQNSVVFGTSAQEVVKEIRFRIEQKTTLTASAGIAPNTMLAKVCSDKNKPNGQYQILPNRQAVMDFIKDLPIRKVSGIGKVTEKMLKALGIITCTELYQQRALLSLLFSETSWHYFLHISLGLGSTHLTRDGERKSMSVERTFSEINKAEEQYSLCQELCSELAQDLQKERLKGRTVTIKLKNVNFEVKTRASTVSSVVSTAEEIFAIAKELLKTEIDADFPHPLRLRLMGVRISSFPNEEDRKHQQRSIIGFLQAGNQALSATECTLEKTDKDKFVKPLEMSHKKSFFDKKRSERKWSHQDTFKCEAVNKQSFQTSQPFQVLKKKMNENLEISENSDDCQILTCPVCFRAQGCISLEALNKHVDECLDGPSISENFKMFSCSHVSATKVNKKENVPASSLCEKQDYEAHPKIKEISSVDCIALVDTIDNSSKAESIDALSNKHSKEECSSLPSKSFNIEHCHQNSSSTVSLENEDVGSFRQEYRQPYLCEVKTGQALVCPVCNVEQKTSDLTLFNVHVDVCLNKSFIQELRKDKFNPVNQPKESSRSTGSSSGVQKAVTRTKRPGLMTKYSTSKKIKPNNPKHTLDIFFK
#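 Activity was followed as the change in fluorescence between reads at 0 and 10 min after starting the reaction with 50 nM substrate. Beforehand, 10 nM polymerase had been preincubated with compound for 15 min at room temperature.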
# GCN5L2 inh: GCN5L2 (KAT2A) acetyltransferase inhibition; Q92830; GCN5L2 HAT assay, ThioGlo1 CoA-SH fluorescence; Potency, µM (series often up to 58.9 µM), inactives show at the top dose activity change, negative = inhibition, actives largely listed as inhibitors; 390,000 tested, 0.21% active; AID 504327; note: % is set by controls: 0 for no effect and ±100 for the full control effect
#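 Titration-based screen in which CoA formation is detected via maleimide probe ThioGlo1 (50uM) turning fluorescent on thiol reaction; substrates H3(1-25) 75uM and acetyl-CoA 70uM, GCN5L2 20nM, 20 min incubation at room temperature.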
# Pol beta inh: DNA polymerase beta (human) inhibition; Pol beta primer extension/strand displacement, fluorescence kinetic; Potency, µM (doses to about 114 µM), for inactives: at the top dose activity change, negative = inhibition, usual class: inhibitors; 340,000 tested, 1.3% active; note: % is set by controls: 0 for no effect and ±100 for the full control effect
#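 Curves were derived by four-parameter Hill fits of normalized qHTS data. The kinetic fluorescent primer-extension read was taken at 0 and 10 min after 50 nM substrate, following a 15 min room-temperature preincubation of 10 nM enzyme with compounds.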
# POLH inh: inhibitors of human DNA polymerase eta. Q9Y253. 390,000 tested, 1.2% active. recombinant Pol eta, fluorescent DNA replication assay. Potency, µM (highest dose often 114 µM), inactives show at the highest dose activity change, negative = inhibition, usual class: inhibitors; note: % is set by controls: 0 for no effect and ±100 for the full control effect
#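 Pol eta at 10 nM preincubated with compounds 15 min at room temperature; reaction started with fluorescent substrate (50 nM final) and read kinetically at 0 and 10 min.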
# Numbers without * were called inactive; ? = inconclusive; nt = no result given; [ ] = dose if it differs, or a comment. In the library only some 2.4% were active in any assay of this set; here they are far more common. Calls come from the whole dose curve; as a rule, active = well fitted inhibition curve with a large enough effect; inconclusive = small, poorly fitted or top-dose-only effect, or another doubt; inactive = no such curve, though single readings can be large or run the other way. Potency is the fitted concentration of half-maximal effect.
SMILES,POLI inh,GLS inh,POLK inh,GCN5L2 inh,Pol beta inh,POLH inh
O=C(N/N=C/c1ccoc1)c1ccccc1O,?,-11%,?,-14%,22µM*,45µM*
O=C(Nc1ccc(Cl)cc1)OCCN1CCN(Cc2ccccc2)CCC1=O,nt,nt,-5%[60.1 µM],9%,nt,nt
O=c1c(-c2ccc3c(c2)OCCO3)coc2cc(O)cc(O)c12,14%,8%,-1%,?,-4%,-19%
Cc1ccc(CNC(=O)CCS(=O)(=O)c2ccc3c(c2)oc(=O)n3C)cc1,14%,-1%,14%,-4%,29%,-8%
Cc1ccc(-n2c3nc(=O)[nH]c(=O)c-3cc3cc([N+](=O)[O-])ccc32)cc1,?,-3%,-4%,-5%,49%,45µM*
CC/C(=C/c1ccccc1OC)c1cc(-c2ccccc2)cc2oc3ccccc3c12,12%,nt,-16%,nt,nt,nt
CO/N=C(\C(=O)N[C@@H]1C(=O)N2C(C(=O)[O-])=C(C[n+]3cccc4c3CCCC4)CS[C@H]12)c1csc(N)n1,nt,6.3µM*,nt,nt,nt,nt
O=C(CCC1CCCC1)NNC(=O)c1cc2ccccc2cc1O,?,-2%,-5%,-4%,50µM*,-14%
CC(=C/c1ccco1)/C=N/NC(=O)c1ccncc1,26%,10%,-15%,?,2%,-23%
Cn1c(=O)c(C(=O)c2ccccc2)nc2ccccc21,4%,11µM*,-5%,-3%,4%,0%
CN(Cc1ccccc1)C(=O)CSc1nc(-c2ccc(F)cc2)cc(C(F)(F)F)n1,-15%,11%,-8%,-25%,22%,-10%
CSc1nsc(SCC(=O)Nc2ccc(NC(C)=O)cc2)n1,45%,-1%,-10%,0%,37%,-26%
CCOC(=O)Cn1c(=O)n(-c2cccc(Cl)c2)c2nc(-c3ccccc3Cl)nc(C(N)=O)c21,25%,-18%,-9%[60.1 µM],-3%,17%,-9%
Cc1cccc(N2CCN(CCNC(=O)Nc3ccc(Cl)cc3)CC2)c1C,2%,2%,-4%,-15%,-11%,11%
COc1ccc(OC)c(C2c3c(-c4ccc(Br)cc4)n[nH]c3C(=O)N2c2ccc(Cl)cc2)c1 (stereo unspecified),13%,3%,-12%,-6%,2%,-23%
O=C(O)CSc1c2c(nc3cc(C(=O)Nc4ccc(F)c(Cl)c4)ccc13)CCCC2,?,5%,-10%,-21%,20%,50µM*
COc1ccccc1CNc1ncnc2c1cnn2-c1ccc(C)cc1,8%,-4%,-4%[60.1 µM],3%,3%,-24%
O=C(CSc1nc2c([nH]c3ccccc32)c(=O)n1-c1ccccc1F)Nc1cccc(C(F)(F)F)c1,21%,-6%,-8%[60.1 µM],-10%,-1%,-27%
CS(=O)(=O)Nc1cccc(-c2cn3c(n2)SCC3)c1,?,15%,32µM*,-4%,0%,-3%
Cc1cc(-c2nn3c(-c4ccccc4)nnc3s2)c2ccccc2n1,79µM*,1%,2%,-22%,?,6%
Cc1cccc(NC(=O)CN2C(=O)N/C(=C/c3ccc(C)s3)C2=O)c1,-14%,10%,-17%,1%,0%,-7%
O=C(O)c1cccc(CN2C(=O)S/C(=C/c3cccc([N+](=O)[O-])c3)C2=O)c1,?,1%,-4%,-25%,-9%,79µM*
O=c1nc(/C=C/c2ccc(O)c(O)c2)oc2ccccc12,?,5.6µM*,?,-10%,-93%,?
O=C(NCc1ccc(Cl)cc1)C1CCN(S(=O)(=O)c2ccc3c(c2)CCCN3C(=O)C2CCC2)CC1,?,2%,9%[60.1 µM],-15%,2%,-21%
CCc1cccc(CC)c1NC(=O)CCS(=O)(=O)c1ccc(Br)cc1,6%,-11%,-10%,-5%,11%,-3%
SMILES,POLI inh,GLS inh,POLK inh,GCN5L2 inh,Pol beta inh,POLH inh
O=C(CSc1nccn1Cc1ccccc1)NCc1ccco1,?,6%,0%[60.1 µM],-3%,28µM*,-13%
Cc1ccc(C(C)C)c(OCCSc2nc(-c3ccccc3F)nc3cc(=O)[nH]n23)c1,?,-16%,-11%,-15%,16µM*,?
COc1ccc(Cn2c(C3CCCCC3)nc3c(c(=O)c4ccccc4n3C)c2=O)cc1,18%,-27%,-3%,-11%,4.5µM*,?
COc1ccc(Br)cc1C(=O)NC(=S)Nc1ccc(Cl)c(C(=O)O)c1,?,6%,-13%,-5%,13%,?
O=C(N/N=C/C=C/c1ccco1)c1ccncc1,16µM*,10%,79µM*,?,39%,-2%
COc1ccc(C(=O)OCC(=O)Nc2sccc2C(N)=O)cc1OC,-9%,-8%,4%,-11%,20%,-15%
O=C(N/N=C/c1cccc(OC2CSC2)c1)c1ccccc1O,?,8%,-31%,?,45µM*,?
O=C(CCS(=O)(=O)c1ccc(Br)cc1)NC1CCCC1,-5%,-8%,?,-2%,22µM*,?
Cc1ccc(-c2nnc(SC(C)C(=O)NCc3ccco3)n2C)cc1 (stereo unspecified),-7%,nt,0%,nt,nt,nt
COc1cc(/C=C2\COC/C(=C\c3cc(OC)c(OC)c(OC)c3)C2=O)cc(OC)c1OC,11µM*,5%,-21%,-1%,-2%,?
CCCCN1C(=O)CN(C2CCCCCC2)C(=O)C1c1ccc(OCCC)c(OC)c1 (stereo unspecified),-5%,-9%,-8%[60.1 µM],0%,-6%,1%
CCCOc1cccc(C2c3c(oc4ccccc4c3=O)C(=O)N2c2nncs2)c1 (stereo unspecified),9%,2%,2%,-1%,-11%,-1%
O=C(O)c1cc(N/N=C/C=C/c2ccccc2)ccc1Cl,-9%,-3%,-10%,-12%,?,-13%
